M1 ag: M1 muscarinic receptor agonists, primary screen, CHO-M1 cells, Fluo-4 calcium, agonist mode; Muscarinic acetylcholine receptor M1; Fluo-4 calcium fluorescence; hits give high values; B-score at 10 µM; 64,000 tested, 3% active;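 active means fluorescence rise, raw or as B-score row- and column-corrected plate score, outside the 99.7% band of its plate's samples, either direction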
M1 antagonist: antagonists of rat M1 muscarinic receptor; 64,000 tested, 3.4% active; AID 628, 2007; CHO-M1 cells, Fluo-4 calcium, ACh EC80 antagonist mode; hits give low values; Muscarinic acetylcholine receptor M1 (Rattus norvegicus), P08482; B-score at 10 µM;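 active means calcium fluorescence response, raw or row-and-column corrected B-score, differing from the plate sample mean either way at a set confidence level, mostly lower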
PLAP activator: PLAP enzyme activators, biochemical, luminescence, HTS; 96,000 tested, 1.2% active; purified PLAP enzyme, luminescent substrate read-out; hits give high values; AID 696, 2007; activation fold at 20 µM; Alkaline phosphatase, placental type (Homo sapiens), P05187; in the data active means activation fold above about 2
Target sequence (P05187 whole entry, looked up): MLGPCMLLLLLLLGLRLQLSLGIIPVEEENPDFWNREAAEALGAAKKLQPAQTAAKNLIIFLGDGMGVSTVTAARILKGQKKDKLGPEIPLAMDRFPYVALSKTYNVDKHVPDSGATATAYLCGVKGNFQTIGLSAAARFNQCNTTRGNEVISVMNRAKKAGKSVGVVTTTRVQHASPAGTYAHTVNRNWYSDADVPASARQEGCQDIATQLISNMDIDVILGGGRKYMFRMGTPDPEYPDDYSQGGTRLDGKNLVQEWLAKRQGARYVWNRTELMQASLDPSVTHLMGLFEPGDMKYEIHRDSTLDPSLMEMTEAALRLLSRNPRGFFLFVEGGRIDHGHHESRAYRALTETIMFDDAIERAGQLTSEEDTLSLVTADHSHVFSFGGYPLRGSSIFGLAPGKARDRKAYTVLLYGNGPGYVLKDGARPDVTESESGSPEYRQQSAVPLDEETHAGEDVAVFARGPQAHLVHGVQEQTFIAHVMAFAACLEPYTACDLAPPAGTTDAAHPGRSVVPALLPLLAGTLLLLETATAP
Cav32 inh: Cav3.2 calcium influx blockers – cell-based, Fluo-4 calcium fluorescence, FDSS, MLSMR library, primary screen | Cav3.2-expressing cells; hits give low values | AID 449739, 2010 | B-score at 10 µM | Voltage-dependent T-type calcium channel subunit alpha-1H (Homo sapiens), O95180 | 100,000 tested, 4% active;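 active means single-dose well whose peak fluorescence ratio is a statistical outlier from its plate by either plate-standardised score or position-corrected B-score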
Each line names hits and unclear results; the compound was inactive in the other large screens. In the library only some 7.6% were active in any assay of this set; here they are far more common.

COc1ccc(-c2c3c(=O)n(C)c(=O)n(C)c3cn2C2CCCCC2)cc1	none
COc1ccc(N(C)C(=O)CCS(=O)(=O)c2cccc3nonc23)c(OC)c1	none
Cc1cc(C(=O)CN2C(=O)NC(c3ccccc3)(c3ccccc3)C2=O)c(C)n1Cc1ccccc1	Cav32 inh -5 (no result: M1 ag, M1 antagonist)
O=C(NC1CCCCC1)N(Cc1ccccc1)Cc1ccco1	Cav32 inh -9.1
CCC(Sc1nnnn1-c1ccccc1)C(=O)NC(C)c1ccccc1 (stereo not drawn)	Cav32 inh -4.9
O=C(O)C(Cc1ccccc1)N1Cc2ccccc2C1=O (stereo not drawn)	none (no result: M1 ag, M1 antagonist)
Nc1c(C(=O)Nc2ccccc2F)sc2nc(Cc3ccccc3)cc(C(F)(F)F)c12	Cav32 inh -3.4 (no result: M1 ag, M1 antagonist)
Cc1nn(-c2ccccc2)c2c1C(=O)N(Cc1ccccc1)C(=O)C(C)(C)C2	none (no result: M1 ag, M1 antagonist)
CCC(C)(NC(=O)c1cccc(N2C(=O)CSC2c2ccccc2)c1)C(=O)Nc1ccccc1C (stereo not drawn)	Cav32 inh -5.1 (no result: M1 ag, M1 antagonist)
CCOC(=O)C(C(=O)Nc1ccccc1)C1CCCCC1 (stereo not drawn)	none
CCOC(=O)c1c(C)[nH]c(C)c1C(=O)CSc1nnc(-c2ccncc2)n1C	none (no result: Cav32 inh)
CCOC(=O)c1cc2c(=O)n3ccccc3nc2n(CCCOC)c1=NC(=O)c1cccnc1	none (no result: PLAP activator, Cav32 inh)
COc1ccc(NC(=O)c2cc3c(-c4ccc(OC)c(OC)c4)nn(C)c3s2)cc1OC	PLAP activator 2.3 (no result: M1 ag, M1 antagonist)
Cc1ccc(C(=O)Nc2nc(=O)n(C(=O)c3ccccc3Cl)s2)cc1	Cav32 inh -6.1 (no result: M1 ag, M1 antagonist)
Cc1nc2sc(C(c3ccco3)N3CCN(C(c4ccccc4)c4ccccc4)CC3)c(O)n2n1 (stereo not drawn)	Cav32 inh -5.4
CN(C)CCn1c(NC(=O)c2ccc(Cl)cc2)nc2ccccc21	PLAP activator 2.3 (no result: M1 ag, M1 antagonist)
Cc1c(NC(=O)/C=C/c2cn(-c3ccccc3)nc2-c2ccccc2)c(=O)n(-c2ccccc2)n1C	Cav32 inh -4.5 (no result: M1 ag, M1 antagonist)
Cn1cccc1Cc1nnc(SCC(=O)Nc2cccc(F)c2)n1-c1ccc(F)cc1	Cav32 inh -7.3
COC(=O)C1=C(N)Oc2cc(C)n(Cc3cccnc3)c(=O)c2C1c1ccc(OC)c(OC)c1 (stereo not drawn)	none (no result: Cav32 inh)
Cc1oc(-c2ccccc2)cc1C(=O)Nc1cccc2ccccc12	Cav32 inh -5 (no result: M1 ag, M1 antagonist)
O=C1N2CCSC2=NC1(Nc1nccs1)C(F)(F)F (stereo not drawn)	none
COc1ccc(N2CCN(Cc3nc(N)nc(Nc4ccc(C)c(Cl)c4)n3)CC2)cc1	Cav32 inh -5.2
O=C(NC1=NCCS1)C1Cc2ccccc2CN1C(=O)c1ccccc1 (stereo not drawn)	PLAP activator 2.1
CCc1nnc(NS(=O)(=O)c2ccc(N3C(=O)C4CC=C(Cl)CC4C3=O)cc2)s1 (stereo not drawn)	none
Cc1ccc(C)c(NC(=O)c2nnn(Cc3ccccc3)c2N)c1	none
COc1cccc(Nc2ncccc2C(=O)NCc2ccccc2)c1	M1 ag 3.8
Oc1ccccc1-c1nnc(COc2ccccc2)o1	none
CCOC(=O)c1ccccc1-n1c(C)cc(C2N=C(N)Nc3nc4ccccc4n32)c1C (stereo not drawn)	PLAP activator 2.5 (no result: M1 ag, M1 antagonist)
O=C(Cn1c(=O)n(Cc2ccco2)c(=O)c2c3c(sc21)CCCCC3)Nc1ccccc1	Cav32 inh -4.5 (no result: M1 ag, M1 antagonist)
COc1ccc(C2(O)CCN(CC(=O)Nc3nccs3)CC2)c(OC)c1	PLAP activator 2.4, Cav32 inh -4.7
O=C(Cc1cccs1)NCc1ccc2c(c1)OCO2	none
COC(=O)C1=NN(c2ccc(C)cc2)C2(S1)SC(C(C)=O)=C(C)N2c1ccccc1 (stereo not drawn)	none (no result: M1 ag, M1 antagonist)
Cn1c(=O)oc2cc(S(=O)(=O)N3CCCC(C(=O)N4CC=C(c5ccccc5)CC4)C3)ccc21 (stereo not drawn)	M1 ag 3.4 (no result: Cav32 inh)
CCOC(=O)C1CCN(c2ncnc3c2oc2ccccc23)CC1	none
Cc1ccc(Cl)cc1N1CCN(C(=O)CSc2nnc3n2C(C)(C)Cc2ccccc2-3)CC1	Cav32 inh -5.5 (no result: M1 ag, M1 antagonist, PLAP activator)
COC(=O)CCCCCC(CCC(=O)OC)NC(C)=O (stereo not drawn)	none
CCOc1ncccc1C(=O)NCc1ccc(OC)cc1	none (no result: M1 ag, M1 antagonist)
Cc1ccc(CSc2sc(C(=O)c3ccccc3)c(N)c2C#N)cc1	none (no result: M1 ag, M1 antagonist, Cav32 inh)
CC1CCC(NC(=O)CN2CCCN(Cc3ccc(F)cc3Cl)C2=O)CC1 (stereo not drawn)	Cav32 inh -3.9
COc1ccc(C(=O)N(Cc2ccco2)C(C(=O)NC2CCCC2)c2ccc(O)cc2)cc1OC (stereo not drawn)	M1 ag 2.6
CC(=O)Nc1ccc(-c2nnc(SCc3c(C)cc(C)cc3C)n2C)cc1	none (no result: M1 ag, M1 antagonist)
COC(=O)C1CC(=O)N(CCc2c[nH]c3ccccc23)C1 (stereo not drawn)	none (no result: M1 ag, M1 antagonist)
Cc1ccccc1CSCCNS(C)(=O)=O	none (no result: M1 ag, M1 antagonist)
COC(=O)C1=C(N)Oc2cc(C)n(CC3CCCO3)c(=O)c2C1c1ccc(Cl)cc1 (stereo not drawn)	Cav32 inh -3.1
Cc1ccc(Nc2nc(N)nc(CN3CCN(c4ccccc4)CC3)n2)cc1Cl	none
COc1ccc(OC)c(S(=O)(=O)N2CCN(c3c(C)cccc3C)CC2)c1	Cav32 inh -7.3
CN1CC=C2C(C#N)=C(N)C(C#N)(C#N)C(c3ccsc3)C2C1 (stereo not drawn)	none (no result: M1 ag, M1 antagonist)
O=C(/C=C/c1cccc([N+](=O)[O-])c1)NCCSc1ccccc1	Cav32 inh -3.7 (no result: M1 ag, M1 antagonist)
Cc1ccc(Nc2nc(N)nc(CN3CCN(Cc4ccc5c(c4)OCO5)CC3)n2)c(C)c1	none
CCOC(=O)CC(=O)CSc1nc2ccccc2c(=O)n1-c1ccc(C(=O)N2CCOCC2)cc1	none
CCOc1ccc(OCCSc2nc3ccccc3[nH]2)cc1	none (no result: M1 ag, M1 antagonist, PLAP activator)
O=C(Nc1ccc(Cl)cc1)N1CCC(c2nc(-c3cccs3)no2)CC1	M1 ag -2.5
COC(=O)C1=C(N)Oc2cc(C)n(CCc3ccccc3)c(=O)c2C1c1cccnc1 (stereo not drawn)	PLAP activator 2
COc1ccc(-n2c(Cc3cccn3C)nnc2SCC(=O)Nc2cccc(Cl)c2)cc1	Cav32 inh -13
O=c1cc(CN2CCN(c3ccccc3F)CC2)c2cc3c(cc2o1)CCCC3	none (no result: M1 ag, M1 antagonist)
CCOC(=O)CCSc1nc(C)cc(C(F)(F)F)c1C#N	none
c1ccc(-c2nc(CSc3n[nH]c(-c4cccs4)n3)cs2)cc1	none (no result: M1 ag, M1 antagonist)
CCC(Sc1nnnn1-c1ccccc1)C(=O)Nc1nc2ccccc2s1 (stereo not drawn)	Cav32 inh -6.7 (no result: PLAP activator)
CCOc1ccc(C2c3c(oc4ccccc4c3=O)C(=O)N2c2ccccn2)cc1OC (stereo not drawn)	none (no result: PLAP activator, Cav32 inh)
O=C(NC1CCCCC1)C(c1ccccc1)N(Cc1ccco1)C(=O)Cn1cnc2ccccc21 (stereo not drawn)	Cav32 inh -5.9 (no result: PLAP activator)
CCOC(=O)Cc1csc(NC(=O)COc2ccc(N(C)S(=O)(=O)c3ccc(C)cc3)cc2)n1	Cav32 inh -6.5 (no result: M1 ag, M1 antagonist)
C=CCn1c(SC2CCOC2=O)nc2scc(C3CC3)c2c1=O (stereo not drawn)	none
O=C(Nc1ccccc1)N1CCCC(c2nc(-c3ccc(F)cc3)no2)C1 (stereo not drawn)	Cav32 inh -5.4 (no result: M1 ag, M1 antagonist)

Compound activity: PubChem, several laboratories
